The source of these data is PubChem BioAssay.

Where “and” joins values, the source holds several entries; their conditions need not be identical. Equal values may be shown once. Calls of active or inactive are those of the source.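 Rule for the calls, unless noted: active = mean z-score across replicates of 1.96 or higher in either the MELAS or the Rieske mutant cell line; inactive = the rest.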

One test in a line: sensitizers of A549 cells to miR-34 induction, primary screen, imaging, A549 dox-inducible miR-34, nuclei and caspase counts (AID 1347080). To be noted: A549 miR-34 inducible, Hoechst nuclei count, 48 h; measured here: total cells without miR-34 induction.
In the case of `Cc1cccc(C)c1NC(=O)CN1CCCC1=O`, the cell count is 11000 and 9380. Regarding `CC(=O)[C@H]1CC[C@H]2[C@@H]3CC[C@H]4C[C@H](O)CC[C@]4(C)[C@H]3C(=O)C[C@]12C`, the cell count was 9770 and 10300.

Consider `CC(O)CN1CCN(CC(=O)[O-])CCN(CC(=O)[O-])CCN(CC(=O)[O-])CC1.[Gd+3]` (configuration not stated), for which the cell count was 9240. On the same count and under the same terms, as for `CCCN1CCC[C@@H]2Cc3nc(N)ncc3C[C@H]21`, the figure is 10200; as for `CC(C)c1c(CN(C)C(C)Cc2ccccc2)n(C)n(-c2ccccc2)c1=O` (configuration not stated), 9380; as for `Cn1c(CCCC(=O)O)nc2cc(N(CCCl)CCCl)ccc21`, 7880 and 7250. Still for that read-out and setting: the value for `O=[N+]([O-])c1ccc([As](=O)(O)O)cc1` was 10000; that for `COP(=O)(OC)OC=C(Cl)Cl` was 12200. As to `FC(F)(F)c1cccc(C2=CCN(CCc3ccc4ccccc4c3)CC2)c1`, the cell count turned out to be 8830. Same read-out and setting: the value for `COc1ccc(CN2CCNCC2)c(OC)c1OC` was 10100; that for `COP(=O)(OC)C(O)C(Cl)(Cl)Cl` (configuration not stated) was 9070; that for `Cc1ncsc1CCCl` was 10100 and 8450. On to `C=CCN1C[C@H](C)N([C@H](c2ccc(C(=O)N(CC)CC)cc2)c2cccc(OC)c2)C[C@H]1C`, for which the cell count worked out at 8990.

Consider `CCCCc1ccc(C(=O)O)nc1`, for which the cell count is 11000 and 10700. On the same count and under the same terms, the value for `Cc1ccc(S(=O)(=O)N[C@@H](CCCCN)C(=O)CCl)cc1` was 9130 and 5960.

Consider `Fc1ccc(C(OCCN2CCN(CCCc3ccccc3)CC2)c2ccc(F)cc2)cc1`, for which the cell count was 1020 and 3730 and 1770.

Turning to `CC[N+](CC)(CC)CC`, the cell count was determined as 10600.

With `O=c1n(Cl)c(=O)n(Cl)c(=O)n1Cl`, the cell count was determined as 8940. Still for that read-out and setting: the value for `CCCCC/C=C\C/C=C\C/C=C\C/C=C\CCCC(=O)NCC(=O)O` was 6340 and 5700; that for `CCOC(=O)CC(SP(=S)(OC)OC)C(=O)OCC` (configuration not stated) was 8640.

As to `C[C@]12CC[C@H](O)CC1=CC[C@@H]1[C@@H]2CC[C@]2(C)C(=O)CC[C@@H]12`, the cell count amounted to 9620. Same read-out and setting: as for `O=C(O)Cc1ccccc1`, the figure is 12300 and 11100; as for `CC(C)(C)OC(=O)c1ncn2c1[C@@H]1CCCN1C(=O)c1c(Br)cccc1-2`, 7710. Regarding `Cc1nnc2n1-c1sc(CCC(=O)N3CCOCC3)cc1C(c1ccccc1Cl)=NC2`, the cell count came out at 9210. The same measure, in the same setting: the value for `CCCC[N+]1(C)[C@@H]2CC(OC(=O)[C@H](CO)c3ccccc3)C[C@H]1[C@@H]1O[C@@H]12` (some centres not stated) was 10700. Still for that read-out and setting: as for `CNCC(=O)c1ccc(O)c(O)c1`, the figure is 7310 and 7920; as for `Clc1cccc(SC2CCNCC2)n1`, 8400. Still for that read-out and setting: the value for `O=C(NC(=O)c1c(F)cccc1F)Nc1cc(Cl)c(OC(F)(F)C(F)C(F)(F)F)cc1Cl` (configuration not stated) was 6820. Turning to `CC(C)NCC(O)c1ccc(N)c(C#N)c1` (configuration not stated), the cell count is 6640 and 9850 and 11000.

Turning to `CN1C[C@@H](NS(=O)(=O)N(C)C)C[C@@H]2c3cccc4c3c(cn4C)C[C@H]21`, the cell count worked out at 10300. As to `O=C1NCN(c2ccccc2)C12CCN(CC1COc3ccccc3O1)CC2` (configuration not stated), the cell count is 9350 and 9690 and 10800.

As to `COc1ccc(C(=O)c2c(C)n(CCN3CCOCC3)c3ccccc23)cc1`, the cell count stood at 10500. With `N#CC(C#N)=Cc1ccc(O)c(O)c1`, the cell count was 8760 and 8720 and 10100. For the compound `O=C(O)c1ccc2[nH]cc(CCCCN3CC=C(c4ccccc4)CC3)c2c1`, the cell count came to 9380.

The next test can be described thus: phospholipid biosynthesis inhibitors in animal cells, primary screen, cell-based, LOPAC library, screen 4 (AID 1347384; call rule not given here). To be noted: phospholipid biosynthesis inhibition screen, at 10 µM.
On to `Cc1cccc(C)c1NC(=O)CN1CCCC1=O`, for which the result was inactive. On to `CC(=O)[C@H]1CC[C@H]2[C@@H]3CC[C@H]4C[C@H](O)CC[C@]4(C)[C@H]3C(=O)C[C@]12C`, for which the compound was classed as inactive. On the same count and under the same terms, as for `CCCN1CCC[C@@H]2Cc3nc(N)ncc3C[C@H]21`, the entry is “inactive”; as for `Cn1c(CCCC(=O)O)nc2cc(N(CCCl)CCCl)ccc21`, “inactive”. Still for that read-out and setting: as for `Cc1ncsc1CCCl`, the entry is “inactive”; as for `CCCCc1ccc(C(=O)O)nc1`, “inactive”.

Turning to `Cc1ccc(S(=O)(=O)N[C@@H](CCCCN)C(=O)CCl)cc1`, the compound was called inactive. Same read-out and setting: as for `c1ccc(C2CC2)c(OCC2=NCCN2)c1`, the entry is “inactive”. Regarding `Fc1ccc(C(OCCN2CCN(CCCc3ccccc3)CC2)c2ccc(F)cc2)cc1`, the call was inactive. Still for that read-out and setting: the value for `NCC1(CC(=O)O)CCCCC1` was “inactive”; that for `N#CC(C#N)=Cc1ccc(O)c(O)c1` was “inactive”.

The nature of a further test: survival rescue of mitochondrial mutant cells in low glucose, primary screen, MELAS cybrids, Rieske KO mouse fibroblasts, CellTiter-Glo (AID 1508586).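 Note: z relative to plate mean and SD of compound and empty wells.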 To be noted: MELAS cybrid survival, CellTiter-Glo 48 h, stronger effect = higher value.
With `Cc1cccc(C)c1NC(=O)CN1CCCC1=O`, the z-score is -0.209 (inactive). Turning to `CC(=O)[C@H]1CC[C@H]2[C@@H]3CC[C@H]4C[C@H](O)CC[C@]4(C)[C@H]3C(=O)C[C@]12C`, the z-score was 0.566 (inactive). Same read-out and setting: the value for `CC(C)c1c(CN(C)C(C)Cc2ccccc2)n(C)n(-c2ccccc2)c1=O` (configuration not stated) was -1.05 (inactive); that for `Cn1c(CCCC(=O)O)nc2cc(N(CCCl)CCCl)ccc21` was -0.517 (inactive); that for `COc1ccc(CN2CCNCC2)c(OC)c1OC` was 0.315 (inactive).

For the compound `c1ccc(C2CC2)c(OCC2=NCCN2)c1`, the z-score is -0.68 (inactive).

With `Fc1ccc(C(OCCN2CCN(CCCc3ccccc3)CC2)c2ccc(F)cc2)cc1`, the z-score is -0.775 (inactive).

As for `C[C@]12CC[C@H](O)CC1=CC[C@@H]1[C@@H]2CC[C@]2(C)C(=O)CC[C@@H]12`, the z-score is 0.542 (inactive). Consider `O=C(O)Cc1ccccc1`, for which the z-score was 0.496 (inactive). Same read-out and setting: the value for `NCC1(CC(=O)O)CCCCC1` was 0.467 (inactive) and -0.335 (inactive); that for `CCCC[N+]1(C)[C@@H]2CC(OC(=O)[C@H](CO)c3ccccc3)C[C@H]1[C@@H]1O[C@@H]12` (some centres not stated) was -0.818 (inactive) and -0.303 (inactive). On the same count and under the same terms, as for `CNCC(=O)c1ccc(O)c(O)c1`, the figure is -0.0398 (inactive); as for `CC(C)NCC(O)c1ccc(N)c(C#N)c1` (configuration not stated), 0.636 (inactive); as for `CN1C[C@@H](NS(=O)(=O)N(C)C)C[C@@H]2c3cccc4c3c(cn4C)C[C@H]21`, 0.531 (inactive). Still for that read-out and setting: as for `O=C1NCN(c2ccccc2)C12CCN(CC1COc3ccccc3O1)CC2` (configuration not stated), the figure is 0.415 (inactive); as for `COc1ccc(C(=O)c2c(C)n(CCN3CCOCC3)c3ccccc23)cc1`, 0.332 (inactive); as for `N#CC(C#N)=Cc1ccc(O)c(O)c1`, -0.508 (inactive).
